# Reference: PubChem BioAssay (NCI)
# About 79,000 compounds went through this panel and 15% of them were active in at least one assay; those are over-represented in the sample as a whole. Calls of active or inactive are those of the source. No stated cut-off is given here; in the data, active means growth inhibition above about 70%; inactive means the rest.
# Test: NCI Yeast Anticancer Drug Screen. Data for the rad14 strain (AID 159);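 further: 0% = growth of vehicle-treated control cultures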
# Conditions: S. cerevisiae rad14 strain growth inhibition; at 11.0 µM; hits give high values
# How it was run: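 Inhibition of growth is reported for a repair-deficient yeast mutant following compound treatment, calculated relative to cultures that received vehicle.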
row,SMILES,growth inhibition
1,CC(C)C(=O)CC(Sc1ccc(N)cc1)c1ccccc1 (centres undefined),6% (inactive)
2,CC(C)OP(=O)(OC(C)C)/C(Cl)=N/Nc1ccc([N+](=O)[O-])cc1,24% (inactive)
3,O=[N+]([O-])c1cc(Cl)ccc1S(=O)(=O)c1ccc(Cl)cc1[N+](=O)[O-],25% (inactive)
4,CCCCCCNCCCNc1c2cc(OC)ccc2nc2cccc([N+](=O)[O-])c12,96% (active)
5,N#CCC(=O)N/N=C(\c1ccccc1)C(c1ccccc1)C1(O)C(=O)Nc2c(Cl)ccc(Cl)c21 (centres undefined),10% (inactive)
6,CN(C)CCNCCCNc1c2ccccc2nc2cccc([N+](=O)[O-])c12,92% (active)
7,CCC[CH2][Ge]([CH2]CCC)([CH2]CCC)[O]C(=O)C(O)c1ccccc1 (centres undefined),-1% (inactive)
8,COc1ccc(-c2cc(-c3cc(C)cc(Cl)c3O)nc3[nH]c(=S)[nH]c(=S)c23)cc1,9% (inactive)
9,O=[N+]([O-])c1ccc(/C=C\c2ccc3c(c2)OCO3)c([N+](=O)[O-])c1,12% (inactive)
10,O=C1c2ccccc2N2OC3(N4CCCC4)CCCCC3C12c1ccccc1 (centres undefined),-27% (inactive)
11,CC(C)OC(=O)NNc1cc(Cl)ccc1Cl,20% (inactive)
12,CC1(C)OC(=O)C(=Cc2ccc([N+](=O)[O-])s2)C(=O)O1,2% (inactive)
13,CCN(CC)CCCNc1ccc([N+](=O)[O-])c2nc3ccc(OC)cc3c(NCCCN(CC)CC)c12,-1% (inactive)
14,COc1cccc(/C=C2\S/C(=N/Nc3nc(-c4ccc([N+](=O)[O-])cc4)cs3)NC2=O)c1O,6% (inactive)
